Results filed as inconclusive are left out. Calls of active or inactive are those of the source. Rule for the calls: active = hit-call score of the fitted dose curve at least 0.9, where 1 is the maximum; inconclusive = response in the unintended direction; inactive = score below 0.9.
biological target: Oxysterols receptor LXR-alpha (Homo sapiens) (UniProt Q13133); test: ATG_LXRa_TRANS: Attagene TRANS-FACTORIAL HepG2 Assay for human Liver X Receptor alpha (LXRa) (AID 2282980); conditions: HepG2 Attagene TRANS reporter, LXRa transactivation
Sequence (Q13133 whole entry, looked up): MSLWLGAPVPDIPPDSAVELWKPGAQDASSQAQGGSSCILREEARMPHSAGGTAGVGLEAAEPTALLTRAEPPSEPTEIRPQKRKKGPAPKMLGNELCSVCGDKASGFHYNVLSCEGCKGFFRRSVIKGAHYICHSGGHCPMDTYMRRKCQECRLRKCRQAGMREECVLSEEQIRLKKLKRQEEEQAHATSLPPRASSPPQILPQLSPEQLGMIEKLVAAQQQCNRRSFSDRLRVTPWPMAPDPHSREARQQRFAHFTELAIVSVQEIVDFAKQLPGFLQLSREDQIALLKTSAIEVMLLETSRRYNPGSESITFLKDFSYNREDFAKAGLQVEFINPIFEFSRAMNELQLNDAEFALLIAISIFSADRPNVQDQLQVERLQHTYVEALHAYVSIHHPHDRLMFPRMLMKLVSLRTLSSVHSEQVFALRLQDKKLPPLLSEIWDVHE
Method: ATG_TRANS is a cell-based, multiplexed-readout assay that uses HepG2, a human liver cell line, with measurements taken at 24 hours after chemical dosing in a 24-well plate.ATG_LXRa_TRANS is one of 30 assay component(s) measured or calculated from the ATG_TRANS assay. It is designed to make measurements of mRNA induction, a form of inducible reporter, as detected with fluorescence intensity signals by Reverse transcription polymerase chain reaction (RT-PCR) and Capillary electrophoresis technology.Data from the assay component ATG_LXRa_TRANS was analyzed into 1 assay endpoint. This assay endpoint, ATG_LXRa_TRANS, was analyzed in the positive analysis fitting direction relative to DMSO as the negative control and baseline of activity. Using a type of inducible reporter, measures of mRNA for gain-of-signal activity can be used to understand the reporter gene at the transcription factor-level as they relate to the gene NR1H3. Furthermore, this assay endpoint can be referred to as a primary readout, because this assay has produced multiple assay endpoints where this one serves a reporter gene function. To generalize the intended target to other relatable targets, this assay endpoint is annotated to the nuclear receptor intended target family, where the subfamily is non-steroidal.
Human liver HepG2 cells are transiently transfected with multiple reporter transcription units (MRTUs) in 6-well plates using FuGene 6 reagent (Roche; 3 ml FuGene/1 mg DNA). The MRTU constructs are regulated by a cis-regulating element (promoter). […] A major difference between the CIS and TRANS system is that in CIS activities of endogenous TFs are measured, whereas the TRANS assay evaluates changes in activities of exogenous, chimeric NR-Gal4 proteins. […] At the end of 24 hour incubation, total RNA was isolated using TriZol reagent (Invitrogen). The isolated RNA is then reverse-transcribed using oligo(dT) primer and Mo-MLV reverse transcriptase (Invitrogen) with DNAse I (Ambion) treatment for 30 min. The one-tenth of the produced cDNA was amplified by PCR using Taq DNA polymerase (Invitrogen) and two reporter sequence-specific primers. The PCR products were fluorescently labeled by primer extension with 6-arboxyfluorescein (6-FAM) 5'-labeled reporter sequence-specific primer (2 min at 95 C, 20 s at 68 C and 10 min at 72 C) and these products were digested with 5U of HpaI (New England Biolabs) for 2h at 37 C. The fragments were purified using Qiaquick PCR columns (Qiagen), analyzed on an ABI 3130xL genetic analyzer (Applied Biosystems) with peak positions identified by using a set of X-rhodamine (ROX)-labeled MapMarker1000 molecular weight standards (BioVentures). The raw capillary electrophoresis data was processed using Attagraph software (Attagene).

outcome, inactive:
c1ccc(CCc2ccccc2)cc1, O=[N+]([O-])c1ccc(O)cc1C(F)(F)F, CCOC(=O)CC(C)O (stereo not given), CCCCCCC(CO)CCCC (stereo not given), COS(=O)(=O)O, CCCCCC(C)=O, O=C(c1ccccc1)C(O)c1ccccc1 (stereo not given), CCc1cc(Cc2cc(CC)cc(C(C)(C)C)c2O)c(O)c(C(C)(C)C)c1, CCC(C)c1cc([N+](=O)[O-])cc([N+](=O)[O-])c1OC(=O)OC(C)C (stereo not given), OCCOCCN1CCN(C2=Nc3ccccc3Sc3ccccc32)CC1, CC(C)CC(C)CC(O)CC(C)C (stereo not given), CC(=O)O[C@@H]1CC2CCC1(C)C2(C)C (stereo not given in full), CC1(C)C2=CCCC(C)(C)[C@]23CC[C@H]1C3, O=C1OC2(c3ccccc31)c1ccc(O)c(Br)c1Oc1c2ccc(O)c1Br, CCCC(C)=O, C=COCCOCCOC=C, Cc1c(C2(c3cc(Br)c(O)c(Br)c3C)OS(=O)(=O)c3ccccc32)cc(Br)c(O)c1Br, CCc1ncc(C)[nH]1, CC(Oc1cc(Cl)ccc1Cl)C(=O)O (stereo not given), Cc1ccc(S(N)(=O)=O)cc1, O=C(O)CCCCCCCCC(=O)O, CC(CN=Cc1ccccc1O)N=Cc1ccccc1O (stereo not given), CC(C)CCCCCCCCCCCCCCC(=O)O, c1ccc(CN(Cc2ccccc2)Cc2ccccc2)cc1, CCC1(C)NC(=O)NC1=O (stereo not given), c1ccc2[nH]cnc2c1, CC(C)(N=C=O)c1cccc(C(C)(C)N=C=O)c1, CSCCC=O, CC(C)(C)C1=CC(=O)C(C(C)(C)C)=CC1=O, COc1cc(Cl)c(OC)cc1N, Oc1ccc2cc(SSc3ccc4cc(O)ccc4c3)ccc2c1, OCC(O)c1ccccc1 (stereo not given), CN(C)c1cccc(O)c1, CCCCCCCCCC(C)C=O (stereo not given), CC(=O)O[C@@H]1C[C@@H]2CC[C@@]1(C)C2(C)C, Cc1ccc(N)c(S(=O)(=O)O)c1, COC(=O)c1ccc(OC)cc1, O=C(O)CCCCCCCCCCCC(=O)O, CCC(Cl)C(Cl)C(Cl)CC(Cl)C(Cl)C(C)Cl (stereo not given), CCOC(=O)CN

Reference: PubChem BioAssay (EPA / NIEHS)
